# Laboratory results: ChEMBL document CHEMBL1857833, “Screening and optimization of specific chemical series against human African Trypanosomiasis (HAT)”
# Several values for one entry are separate records, joined by “and”; a condition that tells them apart may be missing. Equal entries are not always repeated. The campaign covered roughly 4,400 compounds. About 390 (8.9%) showed an effect of 50% or more. Shown is part of a subset that was picked to be rich in strong results.
# Tested on: Trypanosoma brucei
# Assay: DNDI: Inhibition of Human African Trypanosomiasis, SBRI 427, in vitro at 2 ug.mL-1
# Format: functional
row,SMILES,% inhibition
1,COc1ccccc1Oc1ncccc1/C(=N/O)N1CCOCC1,16%
2,Cc1ccc(/C(=N/O)NC2CCCCC2)c(Oc2cccc(C(C)C)c2)n1,22%
3,COCCN/C(=N\O)c1ccnc(Oc2ccc(Cl)cc2)c1,55%
4,CCOc1ccccc1N(Cc1ccccc1)Cc1coc(-c2cccc(F)c2)n1,1%
5,CN(Cc1coc(-c2ccc(C(F)(F)F)cc2)n1)c1ccccc1,1%
6,Clc1cccc(N2CCN(Cc3coc(-c4ccco4)n3)CC2)c1,10%
7,COc1ccc(CN/C(=N\O)c2ccc(Oc3cccc(OC)c3)nc2)cc1,10%
8,CC(C)N/C(=N\O)c1cccnc1Oc1ccccc1OCc1ccccc1,-14%
9,Cc1ccc(/C(=N/O)NC2CCc3ccccc32)c(OCc2ccccn2)n1 (centres undefined),5%
10,Cc1ccc(-c2nc(CN3CC[C@H]4CCCC[C@@H]4C3)co2)cc1,25%
11,Cc1cc(C)cc(CN/C(=N\O)c2ccnc(Oc3cccc(F)c3)c2)c1,11%
12,Cc1ccc(Oc2cc(/C(N)=N/O)ccn2)c2c1CCC2,16%
13,CC1CCCCN1CCCNCc1coc(-c2ccc(Cl)cc2Cl)n1 (centres undefined),99%
14,O/N=C(/c1ccc(Oc2cccc3cccnc23)nc1)N1CCC2CCCCC2C1 (centres undefined),58%
15,CCOc1ccccc1-c1nc(CN[C@H](C)c2ccc(C)cc2)co1,10%
16,CCc1ccc(Oc2ncccc2/C(=N/O)NCc2ccccc2OC)cc1,99%
17,CN(CCc1ccccc1)Cc1coc(-c2ccccc2Cl)n1,17%
18,CCc1nccn1Cc1coc(-c2cccc(OC)c2)n1,-9%
19,COCCN(Cc1coc(-c2ccccc2C)n1)C(C)C,-31%
20,Cc1ccccc1CN/C(=N\O)c1ccnc(Oc2ccc(F)c(Cl)c2)c1,14%
21,CCN(Cc1ccccc1)Cc1coc(-c2cccc(OC)c2)n1,-7%
22,Cc1cc(C)cc(CN/C(=N\O)c2ccc(C)nc2Oc2ccc(C)cc2C)c1,18%

row,SMILES,% inhibition
1,Cc1ccccc1CN/C(=N\O)c1cccnc1Oc1ccc(C(C)C)cc1,99%
2,CCOc1ccccc1-c1nc(CN(C)Cc2cccc3ccccc23)co1,15%
3,CCN(CC)c1cccc(Oc2ncccc2/C(=N/O)N2CCCC2)c1,-7%
4,O/N=C(\NC1CCc2ccccc21)c1cccnc1Oc1ccc(-n2cncn2)cc1 (centres undefined),31%
5,Cc1ccccc1-c1nc(CNC[C@@H]2CCCO2)co1,-1%
6,O/N=C(\Nc1ccccc1)c1cccnc1OCc1ccccc1,77%
7,O/N=C(\NC1CCCC1)c1cccnc1Oc1ccc2c(c1)CCCC2,1%
8,O/N=C(\NCc1c(F)cccc1F)c1cccnc1OCc1ccccc1,23%
9,CCOc1ccccc1CN/C(=N\O)c1cccnc1Oc1ccc(F)cc1,5%
10,FC(F)(F)c1ccc(CNCc2coc(-c3cccc4ccccc34)n2)cc1,3%
11,O/N=C(/c1ccc(Oc2ccc3ccccc3c2)nc1)N1CCCCC1,12%
12,Cc1ccccc1-c1nc(CN(C)Cc2ccco2)co1,2%
13,O/N=C(/c1ccnc(Oc2ccc(F)c(Cl)c2)c1)N1CCN(c2ccc(F)cc2)CC1,34%
14,COc1cc2c(cc1OC)C(C(C)C)N(Cc1coc(-c3ccc(C)cc3)n1)CC2 (centres undefined),27%
15,Clc1ccc(-c2nc(CNC3CCc4ccccc43)co2)c(Cl)c1 (centres undefined),-4%
16,Cc1ccc(C)c(N2CCN(Cc3coc(-c4ccc(OC(F)(F)F)cc4)n3)CC2)c1,33%
17,Cc1ccc(/C(=N/O)N2CCN(c3ccccc3)CC2)c(Oc2ccc(F)cc2)n1,20%
18,Cc1ccc(/C(=N/O)N2C(C)CCCC2C)c(Oc2ccc(F)cc2)n1 (centres undefined),28%
19,CN(/C(=N\O)c1ccnc(Oc2cccc3c2CCCC3)c1)C1CCCCC1,14%
20,O/N=C(/c1ccnc(Oc2ccc(F)c(F)c2)c1)N1CCCCCC1,12%
21,COc1cccc(-c2nc(CN(C)CCC#N)co2)c1,4%
22,CC(C)c1ccc(Oc2ncccc2/C(=N/O)N(C)Cc2ccco2)cc1,75%

row,SMILES,% inhibition
1,CCOc1ccc(Oc2cc(/C(=N/O)NCC3CCCCC3)ccn2)cc1,33%
2,CCOc1ccccc1CN/C(=N\O)c1ccc(C)nc1OCc1ccccc1F,8%
3,O/N=C(\NC1CCC1)c1ccnc(Oc2cc(Cl)ccc2Cl)c1,95%
4,CC(C)c1ccc(Oc2ncccc2/C(=N/O)NCc2cccs2)cc1,100%
5,CCc1ccc(Oc2ccc(/C(=N/O)Nc3ccccc3)cn2)cc1,17%
6,c1ccc(-c2nc(CN3CCC4CCCCC4C3)co2)cc1 (centres undefined),37%
7,Cc1ccc(Oc2ncccc2/C(=N/O)NCc2ccccc2)c2c1CCC2,99%
8,COc1ccc(CN/C(=N\O)c2ccc(C)nc2Oc2cc(Cl)ccc2Cl)cc1,14%
9,Cc1ccc(/C(=N/O)NCc2cccnc2)c(Oc2cccc(F)c2)n1,5%
10,CCOc1ccccc1-c1nc(CNC(C)c2ccccc2)co1 (centres undefined),-8%
11,CCOc1ccccc1-c1nc(Cn2ncc3c2CCCC3)co1,12%
12,CCOc1ccc(-c2nc(CNC(CC)COC)co2)cc1 (centres undefined),21%
13,Cc1ccc(/C(=N/O)N(C)Cc2ccco2)c(Oc2cccnc2)n1,13%
14,CC(C)N1CCN(/C(=N\O)c2cccnc2Oc2cccc(C(F)(F)F)c2)CC1,101%
15,CSc1ccc(Oc2nc(C)ccc2/C(=N/O)N2c3ccccc3CCC2C)cc1C (centres undefined),0%
16,Cc1ccc(/C(=N/O)NCC2CCCCC2)c(OCc2ccccn2)n1,43%
17,CCCN(CCC)Cc1coc(-c2ccccc2Cl)n1,16%
18,CCOc1ccccc1CNCc1coc(-c2cccs2)n1,-4%
19,Cc1ccc(/C(=N/O)N2CCCCCC2)c(Oc2cccc(C(C)C)c2)n1,14%
20,Cc1ccc(CN/C(=N\O)c2cccnc2Oc2ccc3ccccc3c2)o1,19%
21,O/N=C(\NC1CCCCC1)c1ccnc(Oc2ccc(F)c(Cl)c2)c1,88%
22,COc1ccc(Oc2cc(/C(=N/O)NCC3CCCO3)ccn2)cc1 (centres undefined),34%

row,SMILES,% inhibition
1,CN(/C(=N\O)c1cccnc1Oc1ccc(F)cc1Cl)C1CCCCC1,7%
2,COc1cc(CNCc2coc(-c3ccc(C)cc3)n2)cc(OC)c1OC,9%
3,CC1CC(C)CN(Cc2coc(-c3ccc(Br)cc3)n2)C1 (centres undefined),-5%
4,CC(C)COc1ncccc1/C(=N/O)N1CCN(c2ccc(F)cc2)CC1,0%
5,CCN(CC)CCNCc1coc(-c2cccc(C)c2)n1,26%
6,COc1ccc(-c2nc(CNC3CCN(Cc4ccccc4)CC3)co2)cc1,97%
7,CCOc1ccccc1-c1nc(CN(CC)Cc2ccncc2)co1,12%
8,Cc1ccc(/C(=N/O)NC2CCC2)c(Oc2ccc3oc4ccccc4c3c2)n1,101%
9,Cc1cc(C)cc(CN/C(=N\O)c2ccc(Oc3cc(C)cc(C)c3)nc2)c1,-3%
10,Cc1cc(C)cc(CN/C(=N\O)c2cccnc2OCC(C)(C)C)c1,-8%
11,Cc1ccc(Oc2ncccc2/C(=N/O)NCc2ccco2)c2c1CCC2,-6%
12,c1csc(-c2nc(CNC3CCc4ccccc43)co2)c1 (centres undefined),-11%
13,Cc1cc(C)cc(CN/C(=N\O)c2cccnc2Oc2ccc(C)c3c2CCC3)c1,69%
14,COc1cccc(-c2nc(CN3CCOCC3)co2)c1,35%
15,c1ccc2c(-c3nc(CNCCCN4CCCC4)co3)cccc2c1,93%
16,CC(C)c1ccc(Oc2ncccc2/C(=N/O)NCc2ccncc2)cc1,1%
17,Clc1ccc(-c2nc(CNCCCn3ccnc3)co2)c(Cl)c1,86%
18,COc1cccc(CN/C(=N\O)c2ccnc(Oc3cccc4cccnc34)c2)c1,35%
19,Cc1ccc(N2CCN(Cc3coc(-c4ccc(OC(F)(F)F)cc4)n3)CC2)cc1C,23%
20,CCN(CC)CCNCc1coc(-c2ccc(F)cc2)n1,-17%
21,Cc1ccc(/C(N)=N/O)c(Oc2c(F)c(F)cc(F)c2F)n1,4%
22,COc1cc(-c2nc(CN3CCC(Cc4ccccc4)CC3)co2)cc(OC)c1OC,6%

row,SMILES,% inhibition
1,Clc1ccc(-c2nc(CNC3C[C@H]4CC[C@@H]3C4)co2)c(Cl)c1 (some centres undefined),52%
2,CCOc1ccc(Oc2cc(/C(=N/O)N3CCC4CCCCC4C3)ccn2)cc1 (centres undefined),16%
3,COc1ccc(Oc2nc(C)ccc2/C(=N/O)NCC2CC2)cc1,24%
4,Cc1ccccc1-c1nc(CNCc2ccccc2C(F)(F)F)co1,7%
5,CCC(CC)N/C(=N\O)c1ccc(C)nc1Oc1cc(C)cc(C(C)C)c1,15%
6,CCC(NCc1coc(-c2ccc(C)cc2)n1)c1ccccc1 (centres undefined),-6% and 4%
7,COc1ccc(-c2nc(CN3CCN(c4ccc(C(C)=O)cc4)CC3)co2)cc1,4%
8,COc1ccc(CCN(C)Cc2coc(-c3ccc(F)cc3)n2)cc1OC,-7%
9,COc1ccc(-c2nc(CN(C)C3CCN(Cc4ccccc4)C3)co2)cc1 (centres undefined),-9%
10,Cc1ccc(/C(=N/O)NC2CC(C)CC(C)(C)C2)c(Oc2cc(Cl)ccc2Cl)n1 (centres undefined),7%
11,CCN(CC)CCN(CC)Cc1coc(-c2ccc(OC)cc2)n1,14%
12,C[C@H]1C(NCc2coc(-c3ccccc3Br)n2)C[C@@H]2C[C@H]1C2(C)C (some centres undefined),98%
13,CC(C)c1ccc(Oc2ncccc2/C(=N/O)NCc2c(F)cccc2F)cc1,100%
14,Fc1cccc(-c2nc(CN3CCCCCC3)co2)c1,5%
15,Cc1ccc(/C(=N/O)N2CCC3CCCCC3C2)c(Oc2cccc(F)c2)n1 (centres undefined),16%
16,CCCN(Cc1coc(-c2cccc(F)c2)n1)CC1CC1,17%
17,Brc1ccccc1-c1nc(CNC2CCN(Cc3ccccc3)C2)co1 (centres undefined),-6%
18,COc1cc(C)ccc1Oc1ncccc1/C(=N/O)N(C)C1CCN(C)CC1,-9%
19,N/C(=N\O)c1cccnc1OCc1cccc(F)c1,-4%
20,CC1CC(C)CN(/C(=N\O)c2ccnc(Oc3cccc(C(C)C)c3)c2)C1 (centres undefined),58%
21,Cc1cccc(-c2nc(Cn3nc(N)cc3C)co2)c1,9%
